HIV Env fusion = inhibitors of HIV Env-mediated cell fusion | HeLa-JRFL Env/CEM21 cell fusion, luciferase | inhibition, % at 12.3 µM | 360,000 compounds, 1.1% hits | AID 651610;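 active = mean replicate inhibition score of at least 50 and every replicate individually at or above 50; inconclusive = only one of the two criteria met; inactive = mean below 50 and not all replicates reaching 50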
CFTR F508del cor = CFTR F508del correction in bronchial cells | 350,000 compounds, 0.36% hits | activity (quench increase), % at 7.58 µM | CFBE cells, YFP halide quenching; stimulated with forskolin plus potentiator P3; % fluorescence drop versus neutral controls | AID 720511;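 active = mean added fluorescence quench of at least 8% versus neutral control, with both replicates also reaching 8%; inconclusive = only one of the mean or replicate conditions met; inactive = mean below 8% and not both replicates reaching 8%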;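 note: cells transiently co-express mutant CFTR-F508del with the halide-sensitive YFP; corrector assay measuring rescue of mutant channel to the surface after 24 h compound exposure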
CASP6 VEID inh = inhibitors of human caspase-6. purified caspase-6, Z-VEID-R110 cleavage fluorescence. inhibition, % at 12.5 µM. AID 686996. 350,000 compounds, 0.53% hits;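 active = mean inhibition across replicates at least about 35%, with every replicate also reaching that limit, limit read from the data; inconclusive = only one of the two criteria met; inactive = neither criterion met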
Target sequence (P55212 24-179 limits assumed): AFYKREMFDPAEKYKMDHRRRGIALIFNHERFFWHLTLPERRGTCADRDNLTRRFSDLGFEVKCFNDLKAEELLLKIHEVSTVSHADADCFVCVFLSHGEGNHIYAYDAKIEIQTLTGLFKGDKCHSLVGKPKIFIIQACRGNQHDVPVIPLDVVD
Target sequence (P55212 194-293 limits assumed): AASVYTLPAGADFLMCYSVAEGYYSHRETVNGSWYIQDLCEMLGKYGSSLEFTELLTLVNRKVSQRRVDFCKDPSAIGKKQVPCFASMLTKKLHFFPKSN
ALR inh = human ALR oxidase inhibition via reduced H2O2; purified ALR, DTT oxidation, H2O2 HRP-luminol luminescence; 290,000 compounds, 3.8% hits; inhibition, % (no concentration beside the values);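 active = mean replicate inhibition above about 79%, with every replicate also reaching it, limit read from the data; inconclusive = only one of the two criteria met; inactive = mean below limit and not every replicate reaching it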
Target sequence (P55789 whole entry, looked up): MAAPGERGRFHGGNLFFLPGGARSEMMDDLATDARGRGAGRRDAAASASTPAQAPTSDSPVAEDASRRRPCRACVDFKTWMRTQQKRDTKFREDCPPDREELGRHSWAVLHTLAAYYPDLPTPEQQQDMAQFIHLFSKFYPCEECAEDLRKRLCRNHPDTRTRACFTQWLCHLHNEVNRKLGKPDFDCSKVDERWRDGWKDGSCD
NSD2 inh = NSD2 (human) methyltransferase inhibition | 310,000 compounds, 0.54% hits | O96028 | NSD2 peptide methylation, AlphaScreen, 120 min | inhibition, % at 12.5 µM; in the data active = inhibition above about 50%
PglD DTNB = blocks C. jejuni PglD acetyltransferase activity. inhibition, % at 12.5 µM. purified PglD enzyme, DTNB colorimetric CoA detection. 360,000 compounds, 0.098% hits; in the data active = inhibition above about 16%, passing the limit was not always enough; inconclusive = no clear call, values can overlap the other calls
Each line names hits and unclear results; the compound was inactive in the other large screens. The list is not random: actives were taken first. Their share in the collection is about 4.1%.

CCC/C(O)=C1\C(=O)CC(C)(C)CC1=Nc1ccccc1O	ALR inh 87.2 (no result: PglD DTNB)
CCC(C)OC(=O)C[N+](C)(C)CCOC1CC2CCC1(C)C2(C)C (stereo unspecified)	HIV Env fusion 66
O=S(=O)(N[C@@H]1CC[C@H](CCn2cc(-c3ccccc3F)nn2)O[C@H]1CO)c1ccc(Cl)cc1	none (no result: ALR inh, NSD2 inh)
Nc1nc(O)c(N=Nc2ccc(S(N)(=O)=O)cc2)c(=O)[nH]1	none (no result: NSD2 inh, PglD DTNB)
CCN(CCCNC(=O)COc1cc(=O)n(C)c2ccccc12)c1ccccc1	ALR inh 98.1 (no result: CFTR F508del cor, CASP6 VEID inh)
CC(=O)Nc1ccccc1N(CC(O)Cn1c2ccccc2c2ccccc21)S(=O)(=O)c1ccc(C)cc1 (stereo unspecified)	none (no result: PglD DTNB)
O=C(Cc1cccc2ccccc12)NC1CCCCCC1	none (no result: HIV Env fusion, CFTR F508del cor, CASP6 VEID inh, ALR inh, PglD DTNB)
O=C(N/N=C/c1ccccn1)c1cccc([N+](=O)[O-])c1	none (no result: PglD DTNB)
CCN(CC)C(=O)CSc1nc2sc3c(c2c(=O)n1CCCOC)CCC3	none (no result: ALR inh)
O=C1C(Nc2ccccc2)=C(N2CCCCC2)C(=O)c2ccccc21	NSD2 inh 93.6 (no result: HIV Env fusion, CFTR F508del cor, CASP6 VEID inh, PglD DTNB)
COc1ccc(C(=O)NC(=S)NNC(=O)c2ccc(O)cc2)cc1[N+](=O)[O-]	ALR inh 97
CCN(CC)CCn1c2c(c(SCC(=O)Nc3ccc4c(c3)OCO4)nc1=O)CCC2	none
C[C@H](CO)N1C[C@H](C)[C@H](CN(C)C(=O)c2cccc(F)c2)Oc2cc(-c3ccncc3)ccc2S1(=O)=O	none (no result: CFTR F508del cor, ALR inh, NSD2 inh)
COc1ccc(NC(=O)Nc2ccc3c(c2)CC(=O)N([C@H](C)CO)C[C@H](C)[C@@H](CN(C)Cc2ccc(C(=O)Nc4ccccc4N)cc2)O3)cc1	none (no result: HIV Env fusion, ALR inh, NSD2 inh, PglD DTNB)
CCC(=O)N1[C@H](CO)[C@@H](c2ccccc2)C12CN(Cc1nccs1)C2	none (no result: HIV Env fusion, ALR inh, NSD2 inh, PglD DTNB)
COc1cccc(S(=O)(=O)N(C)C[C@@H]2Oc3cc(C4=CCCCC4)ccc3S(=O)(=O)N([C@H](C)CO)C[C@@H]2C)c1	none (no result: ALR inh, NSD2 inh)
COCCCn1c(SCC(=O)NCc2ccco2)nc2sc3c(c2c1=O)CCC3	HIV Env fusion inconclusive, ALR inh 93.7 (no result: CFTR F508del cor, CASP6 VEID inh, NSD2 inh)
CC1CCCCN1S(=O)(=O)c1ccc(C(=O)Nc2nnc(C3=COCCO3)o2)cc1 (stereo unspecified)	ALR inh 97
Cc1noc(C)c1NC(=O)N(C)C[C@H]1Oc2c(NC(=O)CCCCCC(=O)Nc3ccccc3N)cccc2C(=O)N([C@@H](C)CO)C[C@H]1C	none (no result: HIV Env fusion, ALR inh, NSD2 inh, PglD DTNB)
O=C(c1ccc(F)cc1)C1CCN(CCCn2c(=O)[nH]c3ccccc32)CC1	none (no result: ALR inh, PglD DTNB)
Cc1cc(Sc2nc(N)ncc2[N+](=O)[O-])ncn1	ALR inh 98 (no result: CFTR F508del cor, PglD DTNB)
CN(c1cccc(Cl)c1)S(=O)(=O)c1cccc(C(=O)NC2=NCCS2)c1	ALR inh 98 (no result: HIV Env fusion, CFTR F508del cor, CASP6 VEID inh)
COc1cccc(NC(=O)N(C)C[C@H]2Oc3cc(-c4ccccc4F)ccc3S(=O)(=O)N([C@@H](C)CO)C[C@H]2C)c1	none (no result: ALR inh, NSD2 inh)
CCOc1cc(-c2cc(-c3ccccc3)nc(N)c2C#N)ccc1O	ALR inh 95 (no result: HIV Env fusion, CFTR F508del cor, CASP6 VEID inh)
COc1ccc(CCNc2ccc(N3C(=O)CC(C)C3=O)cc2[N+](=O)[O-])cc1OC (stereo unspecified)	HIV Env fusion 68
COc1cc(/C=N/NC(=O)C2CCN(CC(O)COCc3ccccc3)CC2)ccc1O (stereo unspecified)	ALR inh 99 (no result: PglD DTNB)
COc1cccc(Nc2nc3ccccc3n3nnnc23)c1	ALR inh 97 (no result: CFTR F508del cor, CASP6 VEID inh, PglD DTNB)
O=c1cc(CN2CCc3ccccc32)c2ccc(O)cc2o1	ALR inh 99
C[C@@H]1CN([C@H](C)CO)C(=O)c2cccc(NC(=O)Nc3ccc(C(F)(F)F)cc3)c2O[C@@H]1CN(C)S(=O)(=O)c1ccccc1	none (no result: CASP6 VEID inh, ALR inh, NSD2 inh, PglD DTNB)
Cc1csc(SCCn2c(N3CCN(c4ccccc4)CC3)nc3c2c(=O)[nH]c(=O)n3C)n1	ALR inh 98.5 (no result: HIV Env fusion, CFTR F508del cor, CASP6 VEID inh)
O=S(=O)(c1cccs1)n1cnc2ccccc21	ALR inh 97 (no result: HIV Env fusion, CFTR F508del cor, CASP6 VEID inh)
S=c1[nH]nc(-c2cccc(Cl)c2)n1/N=C/c1ccco1	ALR inh 97 (no result: HIV Env fusion, CFTR F508del cor, CASP6 VEID inh, PglD DTNB)
Cc1nn(C)cc1-c1n[nH]c(=S)n1-c1ccc(F)cc1	none (no result: PglD DTNB)
O=C(O)C1Nc2ccc(OC(F)(F)F)cc2C2C=CCC12 (stereo unspecified)	ALR inh 97 (no result: HIV Env fusion, CFTR F508del cor, CASP6 VEID inh, NSD2 inh, PglD DTNB)
COc1cc(/C=N/NC(=O)C(=O)N2CCCC2)ccc1O	none (no result: CFTR F508del cor, CASP6 VEID inh, ALR inh)
Oc1c(Br)cc(/C=N/Nc2ccc(Cl)nn2)cc1Br	none (no result: ALR inh)
